# Data reported in PubChem BioAssay (Tox21).
# Several values for one entry are separate records, joined by “and”; a condition that tells them apart may be missing. Equal entries are not always repeated. Records with an inconclusive call do not appear. Where a call stands in place of a potency, no number is given. Activity calls are given as the source filed them. The call rests on the fitted dose curve.
# Target: Peroxisome proliferator-activated receptor gamma (Homo sapiens) (UniProt P37231)
# Assay: qHTS assay to identify small molecule antagonists of the peroxisome proliferator-activated receptor gamma (PPARg) signaling pathway (AID 743191); further: nearly all actives have a fitted effect of over 30% in size
# Conditions: HEK293H PPARg-UAS-bla, beta-lactamase ratio, antagonist, 17 h; series mostly up to 62.6 µM
# Description: U.S. Tox21 Program National Center for Advancing Translational Sciences [NCATS] NIH Chemical Genomics Center [NCGC] U.S. Environmental Protection Agency [EPA] National Institutes of Environmental Health Sciences [NIEHS] National Toxicology Program [NTP] U.S. Food and Drug Administration [FDA] Tox21 Assay Overview: The peroxisome proliferator-activated receptors (PPARs) are lipid-activated transcription factors of the nuclear receptor superfamily with three distinct subtypes namely PPAR alpha, PPAR delta (also called PPAR beta) and PPAR gamma (PPARg). All these subtypes heterodimerize with Retinoid X receptor (RXR) and these heterodimers regulate transcription of various genes. PPAR-gamma receptor (glitazone receptor) is involved in the regulation of glucose and lipid metabolism. To identify the compounds that inhibit PPAR-gamma signaling, GeneBLAzer PPAR gamma UAS-bla HEK293H cell line (Invitrogen, Carlsbad, CA, USA) containing a beta-lactamase reporter gene under control of an Upstream Activator Sequence (UAS) was used to screen the Tox21 compound library.
# Tox21 Assay Protocol Summary: PPARg-bla cells were dispensed at 3000 cells/6uL/well in 1536-well black wall/clear bottom plates using a Multidrop Combi (Thermo Fisher Scientific, Waltham, MA) dispenser. After the assay plates were incubated at 37C and 5% CO2 for 5 h, 23 nL of compounds dissolved in DMSO, positive controls or DMSO only was transferred to the assay plate by a Pintool station (Kalypsys, San Diego, CA). The assay plates were incubated at 37C for 17 h. After 1 uL of LiveBLAzerTM B/G FRET substrate was added using a Bioraptr Flying Reagent Dispenser (FRD) workstation (Beckman Coulter, Indianapolis, IN, USA), the plates were incubated at room temperature for 1 h, and fluorescence intensity was measured by an Envision plate reader (PerkinElmer, Shelton, CT).
# Potency means the concentration at half of the fitted maximal effect.
# Peroxisome proliferator-activated receptor gamma (Homo sapiens), sequence (P37231 whole entry, looked up): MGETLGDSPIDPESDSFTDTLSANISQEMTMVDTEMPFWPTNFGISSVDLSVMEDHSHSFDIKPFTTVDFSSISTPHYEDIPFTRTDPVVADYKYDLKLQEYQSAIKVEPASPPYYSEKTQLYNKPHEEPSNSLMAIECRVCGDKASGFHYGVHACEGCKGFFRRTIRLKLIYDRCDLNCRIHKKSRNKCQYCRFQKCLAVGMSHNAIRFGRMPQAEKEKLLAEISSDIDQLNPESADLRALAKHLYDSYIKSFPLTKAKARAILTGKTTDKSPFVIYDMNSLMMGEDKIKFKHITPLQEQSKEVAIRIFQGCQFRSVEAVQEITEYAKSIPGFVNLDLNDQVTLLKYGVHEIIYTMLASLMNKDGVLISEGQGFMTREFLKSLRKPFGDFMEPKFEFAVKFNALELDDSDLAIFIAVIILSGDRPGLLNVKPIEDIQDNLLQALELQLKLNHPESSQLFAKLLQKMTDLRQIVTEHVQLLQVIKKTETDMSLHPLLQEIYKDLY
row,Compound,Potency
1,CCNCC,inactive
2,ClCc1ccccn1,inactive
3,N#CCCCCC#N,inactive
4,COP(=S)(OC)SCn1nnc2ccccc2c1=O,49 µM (active)
5,Cc1ccc([N+](=O)[O-])cc1,inactive
6,N#Cc1cccnc1,inactive
7,O=NN(c1ccccc1)c1ccccc1,inactive
8,Nc1ccc2ccccc2c1,inactive
9,CC1(C)C(C(=O)OC(C#N)c2cccc(Oc3ccccc3)c2)C1(C)C (stereo not given),inactive
10,N#CC(c1ccccc1)c1ccccc1,inactive
11,Clc1cccc(C(Cl)(Cl)Cl)n1,inactive
12,Cn1c(-c2ccccc2)cc(-c2ccccc2)[n+]1C,inactive
13,CNC(=O)Oc1cccc2c1OC(C)(C)C2,inactive
14,S=c1[nH]c2ccccc2[nH]1,inactive
15,ClC(Cl)(Cl)Br,inactive
16,Clc1cccc(Cl)c1,inactive
17,Clc1ccc(C(Cl)(Cl)Cl)cc1,inactive
18,CN(C)P(=O)(N(C)C)N(C)C,inactive
19,CCCCCCCCCCCCCl,inactive
20,NC(=O)CN1CCCC1=O,inactive

row,Compound,Potency
1,CC(C)=CC1C(C(=O)OCN2C(=O)C3=C(CCCC3)C2=O)C1(C)C (stereo not given),11.9 µM (active)
2,O=C(O)CF,inactive
3,CC(C)(c1ccccc1)c1ccc(O)cc1,inactive
4,C=CC(Cl)CCl (stereo not given),inactive
5,CN(C)c1nc(=O)n(C2CCCCC2)c(=O)n1C,inactive
6,Cc1ccc(N=CN(C)C=Nc2ccc(C)cc2C)c(C)c1,inactive
7,COC(=O)Nc1nc2ccccc2[nH]1,inactive
8,CCN(CC)C(=O)C(C)Oc1cccc2ccccc12 (stereo not given),inactive
9,CC1(C)Cc2cccc(O)c2O1,inactive
10,COP(=S)(OC)Oc1ccc(S(=O)(=O)N(C)C)cc1,inactive
11,NN=C(N)N,inactive
12,CCOP(=S)(OCC)SCSC(C)(C)C,inactive
13,CCOP(=S)(OCC)OP(=S)(OCC)OCC,inactive
14,C[N+](C)(C)CC(=O)O,inactive
15,[CH3][Sn]([Cl])([Cl])[Cl],inactive
16,CCC1(c2ccc(N)cc2)CCC(=O)NC1=O (stereo not given),inactive
17,CCNc1nc(Cl)nc(NC(C)(C)C#N)n1,inactive
18,CC1CC(=O)O1 (stereo not given),inactive
19,CC[n+]1c(-c2ccccc2)c2cc(N)ccc2c2ccc(N)cc21,48.8 µM (active) and 26.6 µM (active)
20,COc1ccc(O)c(C(C)(C)C)c1,inactive
